# Source: ChEMBL document CHEMBL1961873, “Compounds: GSK PKIS; Assays: Nanosyn kinase panel” (2012)
# Assays:
# [1] = target: RAC-alpha serine/threonine-protein kinase (Homo sapiens) (UniProt P31749); details: at 0.1 µM
# [2] = target: RAC-alpha serine/threonine-protein kinase (Homo sapiens) (UniProt P31749); details: at 1 µM
# [3] = target: RAC-beta serine/threonine-protein kinase (Homo sapiens) (UniProt P31751); details: at 0.1 µM
# [4] = target: RAC-beta serine/threonine-protein kinase (Homo sapiens) (UniProt P31751); details: at 1 µM
# [5] = target: RAC-gamma serine/threonine-protein kinase (Homo sapiens) (UniProt Q9Y243); details: at 0.1 µM
# [6] = target: RAC-gamma serine/threonine-protein kinase (Homo sapiens) (UniProt Q9Y243); details: at 1 µM
# [7] = target: G protein-coupled receptor kinase 6 (Homo sapiens) (UniProt P43250); details: at 0.1 µM
# [8] = target: G protein-coupled receptor kinase 6 (Homo sapiens) (UniProt P43250); details: at 1 µM
# [9] = target: T1, Rhodopsin kinase GRK7 (Homo sapiens) (UniProt Q8WTQ7); details: at 0.1 µM
# T1 sequence (whole entry): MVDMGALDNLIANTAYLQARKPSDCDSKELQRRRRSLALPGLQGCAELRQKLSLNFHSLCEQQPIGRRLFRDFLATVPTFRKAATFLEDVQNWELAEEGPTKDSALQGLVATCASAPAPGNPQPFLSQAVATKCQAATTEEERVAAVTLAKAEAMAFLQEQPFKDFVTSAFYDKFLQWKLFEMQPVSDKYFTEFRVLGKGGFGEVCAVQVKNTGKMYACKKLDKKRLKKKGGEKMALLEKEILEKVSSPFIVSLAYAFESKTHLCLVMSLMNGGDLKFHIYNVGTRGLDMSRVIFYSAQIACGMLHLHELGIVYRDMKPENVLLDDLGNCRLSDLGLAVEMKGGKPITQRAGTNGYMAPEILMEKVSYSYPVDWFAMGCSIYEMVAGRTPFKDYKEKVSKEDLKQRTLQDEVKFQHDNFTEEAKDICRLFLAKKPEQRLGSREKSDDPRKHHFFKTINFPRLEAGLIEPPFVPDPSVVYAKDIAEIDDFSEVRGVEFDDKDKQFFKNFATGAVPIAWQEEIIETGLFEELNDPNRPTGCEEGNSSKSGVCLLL
# [10] = target: T1, Rhodopsin kinase GRK7 (Homo sapiens); details: at 1 µM
# [11] = target: Serine/threonine-protein kinase MRCK alpha (Homo sapiens) (UniProt Q5VT25); details: at 0.1 µM
# [12] = target: Serine/threonine-protein kinase MRCK alpha (Homo sapiens) (UniProt Q5VT25); details: at 1 µM
# [13] = target: Serine/threonine-protein kinase MRCK beta (Homo sapiens) (UniProt Q9Y5S2); details: at 0.1 µM
# [14] = target: Serine/threonine-protein kinase MRCK beta (Homo sapiens) (UniProt Q9Y5S2); details: at 1 µM
# [15] = target: Ribosomal protein S6 kinase alpha-5 (Homo sapiens) (UniProt O75582); details: at 0.1 µM
# [16] = target: Ribosomal protein S6 kinase alpha-5 (Homo sapiens) (UniProt O75582); details: at 1 µM
# [17] = target: Ribosomal protein S6 kinase alpha-4 (Homo sapiens) (UniProt O75676); details: at 0.1 µM
# [18] = target: Ribosomal protein S6 kinase alpha-4 (Homo sapiens) (UniProt O75676); details: at 1 µM
# [19] = target: Ribosomal protein S6 kinase beta-1 (Homo sapiens) (UniProt P23443); details: at 0.1 µM
# [20] = target: Ribosomal protein S6 kinase beta-1 (Homo sapiens) (UniProt P23443); details: at 1 µM
# Serine/threonine-protein kinase MRCK beta (Homo sapiens), sequence (Q9Y5S2 whole entry): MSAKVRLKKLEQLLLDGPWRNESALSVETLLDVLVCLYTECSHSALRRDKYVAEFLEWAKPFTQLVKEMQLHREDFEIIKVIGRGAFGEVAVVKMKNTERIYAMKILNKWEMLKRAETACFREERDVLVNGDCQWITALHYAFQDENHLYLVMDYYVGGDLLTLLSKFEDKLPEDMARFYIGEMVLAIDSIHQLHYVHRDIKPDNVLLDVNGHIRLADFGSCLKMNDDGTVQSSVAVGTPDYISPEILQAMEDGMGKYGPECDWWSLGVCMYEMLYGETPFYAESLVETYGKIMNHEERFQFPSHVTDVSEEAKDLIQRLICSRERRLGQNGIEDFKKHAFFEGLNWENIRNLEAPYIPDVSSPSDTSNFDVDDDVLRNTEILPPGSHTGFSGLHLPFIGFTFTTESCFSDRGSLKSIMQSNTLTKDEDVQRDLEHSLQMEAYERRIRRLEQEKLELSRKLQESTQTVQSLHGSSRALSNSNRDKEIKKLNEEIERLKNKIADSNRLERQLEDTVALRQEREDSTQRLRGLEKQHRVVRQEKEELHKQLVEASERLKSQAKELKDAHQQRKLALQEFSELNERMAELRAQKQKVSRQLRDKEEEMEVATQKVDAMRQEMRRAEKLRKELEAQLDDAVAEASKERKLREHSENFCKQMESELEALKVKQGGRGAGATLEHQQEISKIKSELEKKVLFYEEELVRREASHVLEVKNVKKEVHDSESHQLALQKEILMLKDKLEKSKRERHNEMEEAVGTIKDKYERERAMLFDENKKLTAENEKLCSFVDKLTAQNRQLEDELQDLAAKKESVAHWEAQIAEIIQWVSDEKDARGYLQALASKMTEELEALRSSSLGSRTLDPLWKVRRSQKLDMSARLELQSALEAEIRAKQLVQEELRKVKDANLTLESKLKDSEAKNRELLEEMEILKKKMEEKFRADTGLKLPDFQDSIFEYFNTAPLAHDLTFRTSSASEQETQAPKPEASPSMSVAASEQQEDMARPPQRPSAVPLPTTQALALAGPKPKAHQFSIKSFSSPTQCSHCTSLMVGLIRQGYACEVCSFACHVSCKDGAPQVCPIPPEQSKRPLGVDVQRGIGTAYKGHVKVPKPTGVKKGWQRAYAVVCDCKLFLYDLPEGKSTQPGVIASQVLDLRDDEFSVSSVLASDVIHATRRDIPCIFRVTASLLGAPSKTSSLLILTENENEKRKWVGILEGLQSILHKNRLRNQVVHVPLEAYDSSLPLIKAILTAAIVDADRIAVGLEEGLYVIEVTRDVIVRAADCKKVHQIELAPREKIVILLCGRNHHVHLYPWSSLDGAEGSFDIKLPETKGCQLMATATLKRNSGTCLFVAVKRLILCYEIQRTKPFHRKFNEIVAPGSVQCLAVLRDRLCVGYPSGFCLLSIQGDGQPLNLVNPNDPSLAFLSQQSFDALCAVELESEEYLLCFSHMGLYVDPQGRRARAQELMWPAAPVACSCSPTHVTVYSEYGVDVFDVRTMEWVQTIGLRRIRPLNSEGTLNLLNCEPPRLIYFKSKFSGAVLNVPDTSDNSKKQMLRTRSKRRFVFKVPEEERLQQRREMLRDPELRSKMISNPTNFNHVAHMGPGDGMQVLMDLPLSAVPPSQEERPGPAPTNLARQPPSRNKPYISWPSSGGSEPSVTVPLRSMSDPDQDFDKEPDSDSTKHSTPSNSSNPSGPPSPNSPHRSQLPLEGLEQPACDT
# Ribosomal protein S6 kinase alpha-5 (Homo sapiens), sequence (O75582 whole entry, looked up): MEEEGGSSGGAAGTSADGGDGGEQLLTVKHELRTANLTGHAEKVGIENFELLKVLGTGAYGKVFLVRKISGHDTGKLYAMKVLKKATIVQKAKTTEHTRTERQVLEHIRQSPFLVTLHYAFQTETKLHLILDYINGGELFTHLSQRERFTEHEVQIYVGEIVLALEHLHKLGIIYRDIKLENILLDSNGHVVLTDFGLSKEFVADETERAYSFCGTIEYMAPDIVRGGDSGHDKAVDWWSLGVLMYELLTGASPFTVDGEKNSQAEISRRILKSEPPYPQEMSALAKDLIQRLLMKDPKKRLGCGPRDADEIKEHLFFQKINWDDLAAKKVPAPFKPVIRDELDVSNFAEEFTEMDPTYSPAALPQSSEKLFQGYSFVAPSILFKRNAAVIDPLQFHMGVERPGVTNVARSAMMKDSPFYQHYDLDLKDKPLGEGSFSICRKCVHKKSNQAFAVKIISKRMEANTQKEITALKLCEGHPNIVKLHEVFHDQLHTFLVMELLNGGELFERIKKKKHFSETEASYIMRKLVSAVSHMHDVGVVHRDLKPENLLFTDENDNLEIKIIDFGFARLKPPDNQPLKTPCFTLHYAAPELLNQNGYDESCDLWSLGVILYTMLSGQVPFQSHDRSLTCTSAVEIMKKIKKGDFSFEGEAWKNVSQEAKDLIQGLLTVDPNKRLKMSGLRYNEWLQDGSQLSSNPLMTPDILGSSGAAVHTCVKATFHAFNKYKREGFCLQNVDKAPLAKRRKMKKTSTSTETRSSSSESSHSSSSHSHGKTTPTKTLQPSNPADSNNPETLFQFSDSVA
# RAC-alpha serine/threonine-protein kinase (Homo sapiens), sequence (P31749 whole entry): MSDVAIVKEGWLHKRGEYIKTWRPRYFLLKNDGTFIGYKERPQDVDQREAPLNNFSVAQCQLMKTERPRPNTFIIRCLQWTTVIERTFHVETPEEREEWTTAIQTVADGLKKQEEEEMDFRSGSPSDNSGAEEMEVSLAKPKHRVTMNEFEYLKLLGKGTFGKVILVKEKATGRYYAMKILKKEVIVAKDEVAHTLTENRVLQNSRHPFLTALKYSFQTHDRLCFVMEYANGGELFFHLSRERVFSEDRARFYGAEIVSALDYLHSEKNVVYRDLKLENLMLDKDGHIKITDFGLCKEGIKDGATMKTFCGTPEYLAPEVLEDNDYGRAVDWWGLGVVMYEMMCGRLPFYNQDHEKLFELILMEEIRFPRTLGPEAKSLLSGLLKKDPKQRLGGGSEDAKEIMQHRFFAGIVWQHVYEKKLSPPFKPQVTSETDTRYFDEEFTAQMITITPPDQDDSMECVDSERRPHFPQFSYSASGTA
# RAC-gamma serine/threonine-protein kinase (Homo sapiens), sequence (Q9Y243 whole entry): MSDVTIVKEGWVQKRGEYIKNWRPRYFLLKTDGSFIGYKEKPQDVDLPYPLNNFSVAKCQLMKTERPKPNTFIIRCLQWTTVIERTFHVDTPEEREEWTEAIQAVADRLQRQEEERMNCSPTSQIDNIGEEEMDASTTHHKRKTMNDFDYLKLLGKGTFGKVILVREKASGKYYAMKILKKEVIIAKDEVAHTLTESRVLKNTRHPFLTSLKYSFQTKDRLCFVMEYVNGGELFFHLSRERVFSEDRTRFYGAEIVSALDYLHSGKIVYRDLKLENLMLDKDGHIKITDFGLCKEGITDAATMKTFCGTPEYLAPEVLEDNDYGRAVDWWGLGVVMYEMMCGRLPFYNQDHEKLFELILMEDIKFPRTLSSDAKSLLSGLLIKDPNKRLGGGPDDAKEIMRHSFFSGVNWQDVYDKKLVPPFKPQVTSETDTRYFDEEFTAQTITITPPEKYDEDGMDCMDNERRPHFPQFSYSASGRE
# Ribosomal protein S6 kinase alpha-4 (Homo sapiens), sequence (O75676 whole entry, looked up): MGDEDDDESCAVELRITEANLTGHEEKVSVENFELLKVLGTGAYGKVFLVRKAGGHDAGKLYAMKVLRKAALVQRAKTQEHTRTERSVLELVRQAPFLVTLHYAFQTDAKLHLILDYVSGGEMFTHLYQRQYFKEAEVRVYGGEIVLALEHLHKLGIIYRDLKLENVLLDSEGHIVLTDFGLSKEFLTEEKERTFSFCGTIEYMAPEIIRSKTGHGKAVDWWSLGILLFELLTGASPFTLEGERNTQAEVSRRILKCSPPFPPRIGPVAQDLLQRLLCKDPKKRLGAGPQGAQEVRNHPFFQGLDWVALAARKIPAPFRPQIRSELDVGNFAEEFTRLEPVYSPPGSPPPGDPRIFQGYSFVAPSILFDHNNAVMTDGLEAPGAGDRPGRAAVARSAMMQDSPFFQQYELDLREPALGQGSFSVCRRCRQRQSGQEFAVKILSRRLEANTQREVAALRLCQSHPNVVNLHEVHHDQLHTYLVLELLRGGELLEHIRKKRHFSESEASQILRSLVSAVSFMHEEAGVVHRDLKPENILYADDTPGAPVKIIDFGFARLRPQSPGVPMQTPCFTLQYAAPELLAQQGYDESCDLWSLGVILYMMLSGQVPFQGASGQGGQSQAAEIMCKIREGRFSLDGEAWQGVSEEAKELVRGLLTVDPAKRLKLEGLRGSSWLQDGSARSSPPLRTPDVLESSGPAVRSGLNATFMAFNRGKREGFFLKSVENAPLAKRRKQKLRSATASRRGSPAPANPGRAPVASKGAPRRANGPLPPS
# Ribosomal protein S6 kinase beta-1 (Homo sapiens), sequence (P23443 whole entry, looked up): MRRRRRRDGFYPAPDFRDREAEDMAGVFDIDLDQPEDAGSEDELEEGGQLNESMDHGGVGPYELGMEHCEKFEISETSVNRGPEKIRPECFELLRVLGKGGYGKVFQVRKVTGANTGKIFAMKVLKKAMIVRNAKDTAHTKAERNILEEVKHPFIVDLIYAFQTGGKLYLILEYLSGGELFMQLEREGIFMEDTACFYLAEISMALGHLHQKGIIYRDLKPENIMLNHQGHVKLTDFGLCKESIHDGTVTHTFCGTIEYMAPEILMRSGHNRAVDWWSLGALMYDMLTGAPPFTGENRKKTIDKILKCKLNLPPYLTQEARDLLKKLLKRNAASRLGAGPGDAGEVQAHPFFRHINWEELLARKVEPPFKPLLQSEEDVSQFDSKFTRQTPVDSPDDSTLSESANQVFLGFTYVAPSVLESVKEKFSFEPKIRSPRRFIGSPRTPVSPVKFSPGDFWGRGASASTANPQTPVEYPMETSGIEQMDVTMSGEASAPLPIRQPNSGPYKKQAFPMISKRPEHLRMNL
Compound,inhibition [1],inhibition [2],inhibition [3],inhibition [4],inhibition [5],inhibition [6],inhibition [7],inhibition [8],inhibition [9],inhibition [10],inhibition [11],inhibition [12],inhibition [13],inhibition [14],inhibition [15],inhibition [16],inhibition [17],inhibition [18],inhibition [19],inhibition [20]
COc1ccc(-c2ccncc2)cc1C(N)=O,0.88%,-0.34%,0.41%,2.06%,1.15%,2.9%,5.49%,5.53%,9.86%,2.23%,3.16%,6.38%,-0.49%,2.83%,9.33%,10.5%,2.85%,5.28%,1.79%,4.79%
Cn1cc(C=C2C(=O)Nc3cccnc32)c2ccccc21,0.73%,0.22%,1.08%,1.6%,1.15%,0.99%,-1.62%,6.18%,3.02%,10.6%,0.96%,0.55%,1.17%,0.99%,2.12%,3.29%,2.56%,10.1%,1.61%,3.78%
CNC(=O)c1cncc(/C=C/c2c(Cl)cccc2Cl)c1,-2.98%,-2.11%,-2.93%,-2.77%,-3.04%,0.11%,3.3%,4.35%,10.6%,8.22%,4.22%,1.78%,0.12%,0.52%,0.58%,1.1%,2.15%,3.75%,1.85%,2.12%
Nc1nc(-c2ccc3c(c2)C(=Cc2cc(Br)c(O)c(Br)c2)C(=O)N3)cs1,-2.07%,-1.22%,-2.78%,-0.83%,-2.54%,-0.36%,0.91%,10.7%,-6.85%,22.8%,-0.3%,-1.5%,0.42%,0.83%,-1.16%,0.13%,-1.47%,-0.48%,-1.65%,1.12%
COc1cc2ncn(-c3cc(OCc4ccccc4C(F)(F)F)c(C(N)=O)s3)c2cc1OC,-2.43%,-2.44%,-2.6%,-2.54%,-3.14%,-1.66%,0.88%,0.91%,9.69%,6.72%,-5.9%,-3.27%,-0.23%,-0.14%,1.71%,1.02%,2.52%,5.14%,1.44%,3.22%
COc1cc2ncn(-c3cc(O[C@H](C)c4ccccc4Cl)c(C(N)=O)s3)c2cc1OC,1.41%,2.07%,2.49%,2.19%,0.81%,1.74%,3.78%,15%,5.01%,10.8%,1.89%,5.55%,0.35%,1.02%,-1.18%,3.73%,4.32%,13.8%,1.42%,4.7%
O=C1NC(=O)C(c2ccccc2Cl)=C1Nc1cccc(O)c1,0.96%,1.06%,1.74%,1.48%,0.92%,1.56%,1.82%,2.13%,1.36%,-6.28%,0.28%,-0.35%,1.4%,3.99%,2.66%,5.41%,1.39%,3.42%,1.47%,0.61%
COC(=O)Nc1nc2cc(Oc3cccc(NC(=O)Nc4cc(C(F)(F)F)ccc4F)c3)ccc2[nH]1,0.52%,0.1%,-0.46%,-0.62%,0.98%,1.83%,2.28%,0.3%,-2.92%,1.74%,0.87%,0.69%,-0.19%,2.03%,0.09%,1.11%,-0.69%,1.7%,-0.07%,1.88%
Cc1cccc(-c2n[nH]cc2-c2ccc3ncccc3n2)n1,-0.73%,0.02%,0.56%,-0.22%,2.42%,2.13%,0.46%,3.16%,-0.51%,5.08%,0.34%,0.69%,0.87%,1.36%,0.79%,0.35%,1.84%,0.64%,0.55%,-0.68%
Cc1nn(C)c2cc(N(C)c3ccnc(Nc4cccc(S(N)(=O)=O)c4)n3)ccc12,0.47%,0.23%,1.6%,2.15%,1.22%,1.54%,3.92%,3.28%,2.2%,10.5%,-1.1%,2.42%,1.01%,3.81%,10.5%,11.1%,4.88%,6.94%,2.3%,2.85%
COc1ccc(-c2coc3ncnc(N)c23)cc1,0.76%,0.76%,2.07%,1.94%,0.3%,2.05%,1.34%,1.56%,3.57%,9.28%,0.52%,-0.11%,1.16%,1.93%,9.6%,8.17%,1.64%,3.84%,1.77%,2.26%
O=C1Nc2ccc(C(=O)c3ccco3)cc2C1=Cc1cc(Cl)c(O)c(Cl)c1,0.57%,1.08%,1.49%,0.98%,1.75%,0.62%,29.7%,79.6%,30.6%,54.8%,-0.25%,1.33%,-0.3%,1.6%,2.41%,5.05%,0.41%,4.81%,0.47%,3.14%
CC(C)=Cc1cccc2c1/C(=N/Nc1ccc(S(N)(=O)=O)cc1)C(=O)N2,0.31%,0.65%,0.76%,0.93%,2.87%,0.49%,3.06%,8.62%,1.04%,-0.7%,1.91%,3.43%,-0.74%,0.5%,7.7%,11.4%,2.65%,15.9%,1.06%,5.23%
